This experiment is described as follows: probe aNOTCH2 binding on compound microarray – biochemical, small-molecule microarray, 635/667 nm fluorescence, primary screen (AID 1121).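 Also: score merges feature fluorescence read at 667 nm with its signal to noise.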 To be noted: higher = more signal.
Regarding `CC[C@H]1C2=C3C(CC[C@H]4C(OCc5ccc(F)cc5C(F)(F)F)OC[C@](C)([C@@H]34)N(C(=O)OC(C)(C)C)C2)C(COC)C1COC` (some centres not stated), the composite z-score was -0.0372.

On to `CC(C)N1C(=O)C[C@@](C(=O)NCCCN(C)C)(c2ccc([N+](=O)[O-])cc2)[C@H]1c1ccc(CO)cc1`, for which the composite z-score was -0.0698.

In turn, `NC(=O)NCC#Cc1ccc2c(c1)[C@]1(C(=O)N2)[C@H](C(=O)NC[C@H](O)c2ccccc2)[C@H]2C(=O)O[C@H](c3ccccc3)[C@H](c3ccccc3)N2[C@@H]1c1ccc(OCCO)cc1` displayed a composite z-score of -0.0449.

On to `Cc1ccccc1C(O)C1C=CC2C(=O)N(C)C(=O)C2N1N(c1ccccc1)c1ccccc1` (configuration not stated), for which the composite z-score came to 0.473.

`C=CCC(OC(C)=O)[C@@H]1[C@@H](N(Cc2cc3ccccc3o2)C(=O)c2ccc(C)cc2)c2cc(OCCCO)ccc2N1C(=O)Cc1ccc(OC)cc1` (some centres not stated): the composite z-score is -0.0811.

On to `COC(=O)C1=CC(CCCO)=CC(C2CC2)N(C)C=C1C(=O)OC` (configuration not stated), for which the composite z-score was -0.0668.

For the compound `COc1cc2c(cc1OC)CN(C(=O)[C@@H]1[C@H]3C(=O)O[C@H](c4ccccc4)[C@H](c4ccccc4)N3[C@H](c3ccc(OCCO)cc3)[C@@]13C(=O)Nc1ccc(C#CC4(O)CCCCCC4)cc13)CC2`, the composite z-score was -0.166.

Turning to `COc1cc(OC)c(C(O)C2C=CC3C(=O)N(c4ccccc4)C(=O)C3N2Nc2ccccc2)cc1Br` (configuration not stated), the composite z-score was -0.117.

In turn, `COc1ccc([Si](C)(C)[C@@H]2[C@@H](CC(=O)N(CCO)Cc3ccccc3)O[C@]3(C(=O)N(Cc4cccc(N5C(=O)c6cccc7cccc5c67)c4)c4ccccc43)[C@H]2C)cc1` registered a composite z-score of -0.203.

`COC(=O)c1c2oc(c1C(=O)OC)C(=O)N(C)Cc1cn(nn1)C[C@H](Cc1ccccc1)NC(=O)N[C@H](CO)CC2` showed a composite z-score of -0.18.

In turn, `O=C(CS)NCCCCCCNC(=O)[C@H]1C[C@H]2C(=O)N[C@@H](Cc3ccccc3)C(=O)N2[C@H]1c1ccc(O)cc1` came in with a composite z-score of -0.0924.

On to `O=C1C2C=CC(C(O)c3ccccc3)N(Nc3ccccc3F)C2C(=O)N1c1ccccc1` (configuration not stated), for which the composite z-score was -0.126.

In turn, `CC(C)(C)N1CC=CC23O[C@@H]4C=CCOC(=O)[C@@H]4[C@H]2C(=O)N(CCCCCCO)[C@@H]3C1=O` (some centres not stated) displayed a composite z-score of -0.112.

Consider `CCCCO[C@H]1C[C@H]2C(I)=C[C@@H]1C(=O)[C@]21CO1`, for which the composite z-score was -0.25.

As to `C=CCOC(=O)[C@H]1[C@@H]2C(=O)O[C@@H](c3ccccc3)[C@@H](c3ccccc3)N2[C@@H](c2ccc(OCCOC(=O)[C@@H]3C[C@@H]4C(=O)N5CCC[C@H]5C(=O)N4[C@@H]3c3ccc(O)cc3)cc2)[C@]12C(=O)Nc1ccc(I)cc12`, the composite z-score is -0.118.

With `C=CCOC(=O)[C@H]1[C@@H]2C(=O)O[C@@H](c3ccccc3)[C@@H](c3ccccc3)N2[C@@H](c2ccc(OCCOC(=O)[C@H]3C[C@H]4C(=O)N[C@@H](CCCCNC(C)=O)C(=O)N4[C@H]3c3ccc(O)cc3)cc2)[C@]12C(=O)Nc1ccccc12`, the composite z-score was -0.112.

In the case of `CCOc1cc(C(O)C2C=CC3C(=O)N(C)C(=O)C3N2Nc2ccccc2)ccc1O` (configuration not stated), the composite z-score was 0.0931.

The compound `C#CCN([C@@H](Cc1ccc(O)cc1)C(=O)OC)[C@@H](/C=C/C1CC1)[C@H](O)Cc1ccccc1` returned a composite z-score of -0.172.

On to `O=c1n(-c2ccccc2)c(=O)n2n1CC(COc1ccccc1)=C([C@H](O)CCc1ccccc1)[C@@H]2CO`, for which the composite z-score is -0.0895.

`CC(=O)NCCCC[C@@H]1NC(=O)[C@H]2C[C@@H](C(=O)NCCCC[N+](C)(C)C)[C@@H](c3cccc(OCCO)c3)N2C1=O` had a composite z-score of -0.0974.

Turning to `CN1C(=O)C2C=CC(C(O)c3ccccn3)N(N(c3ccccc3)c3ccccc3)C2C1=O` (configuration not stated), the composite z-score was -0.0166.

On to `C[N+](C)(C)CCCCCCNC(=O)[C@H]1C[C@H]2C(=O)NCC(=O)N2[C@H]1c1ccc(O)cc1`, for which the composite z-score is -0.149.

Compound `CCCC[C@@H]1C[C@H]1[C@@H](NC(=O)c1cccs1)c1ccc(C(F)(F)F)cc1` displayed a composite z-score of -0.0859.

Compound `COc1ccc(CCN2C(=O)[C@@]3(Cc4ccccc42)c2ccccc2C(=O)N(Cc2ccccc2OC)[C@H]3c2ccc(CO)cc2)cc1` gave a composite z-score of -0.0785.

`C[C@@H]1NC(=O)[C@@]23C(=O)N[C@@H](Cc4ccccc4)C2[C@H](C)[C@@]2(C)O[C@H]2C3/C=C/C/C=C\CNC(=O)[C@@H]2CCCN2C1=O` (some centres not stated) showed a composite z-score of -0.139.

For `C=C(/C(=C/C[C@H](OC(C)=O)c1cccc(OCCO)c1)c1cnc2ccccc2c1)C(C)C`, the composite z-score was -0.0859.

The compound `[N-]=[N+]=NCc1ccccc1[C@H]1OC(c2ccc(OCCCO)cc2)=N[C@@]1(CCS(=O)(=O)c1ccccc1)C(=O)NCC(O)CO` (some centres not stated) registered a composite z-score of 0.0697.
